# CYP2C9 activ: activators of human CYP2C9 | 1.4% of 96,000 active | P11712 | recombinant CYP2C9, luciferin-H conversion, luminescence; stronger effect = higher value; factor 1 = untreated enzyme, 0 = blocked | AID 1024 | activation factor at 5 µM;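 active = activation factor of 2 or more for CYP2C9 at a 5 µM dose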;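 note: 0 = sulfaphenazole-blocked wells and 1 = vehicle-only wells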
# Target sequence (P11712 whole entry, looked up): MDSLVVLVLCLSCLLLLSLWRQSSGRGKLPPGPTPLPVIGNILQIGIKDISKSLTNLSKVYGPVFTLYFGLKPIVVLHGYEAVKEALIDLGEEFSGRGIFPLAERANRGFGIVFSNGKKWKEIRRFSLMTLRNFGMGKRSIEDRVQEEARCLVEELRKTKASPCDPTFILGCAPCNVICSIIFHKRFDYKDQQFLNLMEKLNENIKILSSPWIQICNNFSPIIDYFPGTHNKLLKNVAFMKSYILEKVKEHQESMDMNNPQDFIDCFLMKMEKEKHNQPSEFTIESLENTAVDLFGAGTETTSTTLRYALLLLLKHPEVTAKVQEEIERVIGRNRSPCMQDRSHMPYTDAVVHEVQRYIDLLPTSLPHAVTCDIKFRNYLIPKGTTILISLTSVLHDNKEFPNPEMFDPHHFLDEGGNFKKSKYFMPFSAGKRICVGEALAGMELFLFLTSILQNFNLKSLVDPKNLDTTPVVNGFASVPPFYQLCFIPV
# CYP2C19 activ: cytochrome P450 2C19 (human) activation; P33261; recombinant CYP2C19, luciferin-H EGE luminescence; stronger effect = higher value; 0 = fully inhibited enzyme, 1 = untreated enzyme; activation factor at 5 µM; 96,000 tested, under 10 active; AID 1025;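 active = activation factor of at least 2 at 5 µM in the primary screen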;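 note: 0 = wells with 2.5 mM tranylcypromine and 1 = vehicle-only wells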
# CYP2C9 inh: blocks human cytochrome P450 2C9 | P11712 | CYP2C9 Supersomes, luciferin-H conversion, luminescence | inhibition, % at 5 µM | 20% of 96,000 active | AID 777;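 active = blocking of liver enzyme CYP2C9 beyond about 50% at 5 µM, limit read from the data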
# Cav32 inh: inhibitors of human Cav3.2 T-type calcium channel; O95180; Cav3.2-expressing cells, Fluo-4 calcium fluorescence FDSS; stronger effect = lower value; B-score at 10 µM; 4% of 100,000 active; AID 449739;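 active = single-dose well whose peak fluorescence ratio is a statistical outlier from its plate by either plate-standardised score or position-corrected B-score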
# CYP2C19 inh: blocks human cytochrome P450 2C19; 21% of 96,000 active; inhibition, % at 5 µM; CYP2C19 Supersomes, luciferin-H EGE luminescence, 30 min;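 active = CYP2C19 inhibition above a set limit at 5 µM in the primary screen, cut at about 50% in these data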;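 note: plate controls were negative control wells for no effect and 2.5 mM tranylcypromine positive control for full effect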
# An asterisk follows results filed as active; . = not tested or not shown. Hits are enriched below; roughly 27% of the tested compounds scored in any of these assays.
SMILES,CYP2C9 activ,CYP2C19 activ,CYP2C9 inh,Cav32 inh,CYP2C19 inh
NNc1nnc(-c2ccccc2)c(-c2ccccc2)n1,0.2,0.1,79*,0.24,88*
Cc1ccc(N(CC(=O)Nc2ccc3c(c2)OCCO3)S(=O)(=O)c2c(C)noc2C)cc1,0.8,1,24,-2.9,-4
COc1cc(C)c(C)cc1S(=O)(=O)N1CCN(Cc2ccccc2)CC1,0.4,0.1,63*,1,89*
CN=C1SC(CC(=O)Nc2cccc(C(F)(F)F)c2)C(=O)N1C (configuration not stated),3.9*,0.7,-286,-0.078,33
N#CCC(=O)Nc1sc2c(c1C(N)=O)CCCC2,.,.,.,0.97,.
CCOC(=O)c1oc2ccc(S(=O)(=O)n3nc(-c4ccc(OC)cc4)cc3N)cc2c1C,0,1,100*,.,2
COc1cc(C)c(C)cc1S(=O)(=O)N1CCN(Cc2ccc3c(c2)OCO3)CC1,1,0.4,-2,-1.3,62*
COc1cc(C2N(c3ccccc3)CCN2c2ccccc2)cc(OC)c1OC,0.6,0.3,41,-3.4,75*
O=C(Cc1ccc(F)cc1)NCCc1ccccc1,0.5,0.3,50*,-0.43,68*
CC(C)C(c1nnnn1Cc1ccccc1)N1CCN(Cc2ccc3c(c2)OCO3)CC1 (configuration not stated),0.3,0.1,68*,-0.93,92*
COc1ccccc1CNc1nc2nc(C)c(Cl)c(=O)n2[nH]1,0.4,1,61*,0.2,2
COc1ccc(Cl)cc1S(=O)(=O)N1CCCC1,2*,0.6,-97,0.43,43
Cc1ccc(S(=O)(=O)c2c(COC(=O)c3ccc(Cl)cc3)c(-c3ccccc3)nn2C)cc1,0.5,0.3,52*,-2.5,67*
CC(C)=C1SC(N2CCN(Cc3ccccc3)CC2)=NC1=O,1.2,0.4,-20,2.6,57*
Cc1cnc(C)c(N2CCC(C(=O)NCc3cccs3)CC2)n1,1.2,1,-20,-0.12,2
Cc1ccc(S(=O)(=O)N(CCO)c2cc3c(s2)CCCC3)cc1,0.9,0,9,-2.6,99*
Cn1c(C(C#N)C(=O)c2ccco2)nc2ccccc21 (configuration not stated),0.5,0.9,51*,1.1,5
CCCCn1c(=O)n(CC(=O)Nc2ccc(C)c(Cl)c2)c(=O)c2c1ncn2Cc1ccco1,0.4,0.5,62*,-4.8,51*
O=C(c1cc(S(=O)(=O)N2CCOCC2)c(Cl)cc1Cl)N1CCCCC1,1,0.8,0,-0.14,20
COc1ccc(OCCN2C(=O)NC(C)(c3ccc(C)cc3)C2=O)cc1 (configuration not stated),.,.,.,-1.8,.
O=C(O)c1ccc(CNc2ccccc2C(=O)O)cc1,1,1,0,0.85,-2
O=c1c2ccccc2nc(SCc2nc(-c3ccccc3)no2)n1-c1ccc(F)cc1,0.4,0.8,59*,-4.5*,16
Cc1ccc(-c2nc3cccnc3o2)cc1NC(=O)COc1ccc(C(C)(C)C)cc1,0.4,0.7,55*,-0.79,33
CCc1cc2c(=O)c(-n3cnc4ccccc43)coc2cc1O,1.1,0.7,-15,1.2,34
Cc1cc2c(cc1C)N(CC(=O)N1CCCC1)C(=O)CC(c1ccccc1)=N2,0.3,0.7,68*,-0.021,35
SMILES,CYP2C9 activ,CYP2C19 activ,CYP2C9 inh,Cav32 inh,CYP2C19 inh
CC1(C)C(c2ccccc2)=[N+]([O-])C2(CCCCC2=O)N1O (configuration not stated),.,.,.,-0.084,.
COc1cc(C(=S)N2CCOCC2)cc(OC)c1OS(=O)(=O)c1ccc(NC(C)=O)cc1,0.6,0.4,36,0.99,58*
O=C1NC2(CCCCCC2)N=C1c1ccc(F)cc1,0.9,0.6,9,-0.021,40
O=C(Nc1nc(C2C3CC4CC(C3)CC2C4)cs1)c1cc2cc([N+](=O)[O-])ccc2oc1=O (configuration not stated),1.1,1,-8,.,-4
Cn1c(=O)c2c(ncn2CC(=O)Nc2cc(Cl)c(Cl)cc2Cl)n(C)c1=O,0.9,0.9,7,.,6
CC(C)C12CN3CC(C(C)C)(CN(C1)C3c1ccc3c(c1)OCO3)C2=O (configuration not stated),0.2,0.1,75*,-2.3,92*
COc1ccc(CNC(=O)c2ccc3nccnc3c2)cc1,1,0.9,2,0.7,8
CCOC(=O)c1cccc(NC(=O)C2CCN(S(=O)(=O)c3cccs3)CC2)c1,0.2,0.1,84*,.,88*
CCOC(=O)c1cccc(NC(=O)CSc2nc(N)cc(N)n2)c1,0.2,0.4,78*,-0.52,64*
O=C(Nc1ccc(Cl)c(Cl)c1)N1CCSC1c1ccco1 (configuration not stated),0.4,0.6,59*,-7.7*,43
CC1(C)C(=O)Nc2ccccc2N1C(=O)COc1ccc(S(=O)(=O)N2CCOCC2)cc1Cl,0.3,0.6,66*,-0.015,42
CC(=O)NS(=O)(=O)c1cccnc1Nc1cccc(Cl)c1,0.5,0.9,50*,-0.0018,9
CCCn1nc(NC(=O)c2ccncc2)c2cc3ccccc3nc21,0.1,0.1,95*,.,93*
COc1cc(C(=O)Nc2cccc(-c3nc4ncccc4o3)c2C)cc(OC)c1OC,1,1,-1,-0.0017,-5
COc1cccc(CNc2nc3ccccc3n2CCN2CCCCC2)c1,0.5,0.5,52*,1.3,50
COC(=O)C1(C(F)(F)F)N=C2Sc3ccccc3N2C(N2CCOCC2)=N1 (configuration not stated),0.9,0.8,8,2,23
COc1cccc(C2=NOC(C(=O)N3CCN(Cc4ccccc4)CC3)C2)c1OC (configuration not stated),2.1*,0.8,-111,.,16
CCCC(CCC)n1[nH]c(=O)c2c(C)cc(C)nc21,1.1,1,-5,0.54,-2
CCOc1ccccc1C(=O)N1CCCCC1C (configuration not stated),0.4,0.3,58*,.,69*
Cc1ccc(-n2c(SCC(=O)Nc3cc(C)on3)nc3ccccc3c2=O)cc1,1,1,3,-1.6,2
N#CC1(Cc2ccc([N+](=O)[O-])cc2)c2ccccc2C=CN1C(=O)c1ccccc1 (configuration not stated),0.3,0.3,68*,.,68*
Cc1cccc(OCc2nnc3n2CCCCC3)c1,1.2,0.9,-16,0.63,14
Nc1sc2c(c1C(=O)NC1CCS(=O)(=O)C1)CCC2 (configuration not stated),0.6,1,36,0.13,5
C=CCOC(=O)C1=C(C)NC(SCC)=C(C#N)C1c1ccc(Cl)cc1 (configuration not stated),0.1,0.5,86*,-7.5*,53*
O=C(Cc1ccccc1)NCC(=O)OCC(=O)c1ccc(OC(=O)c2ccccc2)cc1,0.8,1,15,-0.11,1
SMILES,CYP2C9 activ,CYP2C19 activ,CYP2C9 inh,Cav32 inh,CYP2C19 inh
Cc1ccc(-c2ccc(SCC(=O)Nc3nonc3C)nn2)cc1,0.1,0.7,86*,1.1,28
O=C(C1CCC1)N1CCc2cc(S(=O)(=O)NCC3COc4ccccc4O3)ccc21 (configuration not stated),0.8,0.8,25,-0.72,17
CCc1ccc(-c2nc(CN3CCCC(C(=O)O)C3)c(C)o2)cc1 (configuration not stated),0.9,1,10,0.58,3
OCc1csc(=Nc2ccccc2)n1-c1ccccc1,1,0.1,-2,0.64,88*
Cn1c(NCC(O)CO)nc2c1c(=O)n(Cc1ccc(Cl)c(Cl)c1)c(=O)n2C (configuration not stated),0.7,0.8,28,0.33,15
CN(C)S(=O)(=O)c1ccc(NC(=O)N2CCN(c3ccccc3Cl)CC2)cc1,1,1,-5,0.33,-1

# From PubChem
